The supplement of paper PMC12636033
± gives the standard deviation of the averaged measurements. In all, about 33,000 sequences were measured (“E-score (rank enrichment, -0.5 to 0.5)”: median about -0.0068, highest 2% from about 0.24 on). This excerpt belongs to a sample that is enriched for the highest values.

tested on: muMax20 (Max(13-93) K31hArg/K57hArg, M65Nle); assay: PBM 8-mer E-score (E-score (rank enrichment, -0.5 to 0.5)); higher = stronger preferential binding
Method: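 Protein binding microarray (universal PBM chip covering all 10-mers in fixed probe flanks) with chemically synthesized human Max(13-93) bHLH-LZ analogs (not full-length Max) bearing noncanonical residues (hArg, Tha, Aib, Nle at 65) and aromatic Cys staples. Read-out per 8-mer (and its reverse complement): E-score (rank-based enrichment, -0.5 to 0.5) and Z-score of median probe intensity.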

Sequence | PBM 8-mer E-score
ATATTATA | 0.308 ± 0.012
AAAACAGC | 0.0469 ± 0.026
ATCGGTGC | -0.0954 ± 0.028
ATTAGTTA | 0.173 ± 0.015
AATAGGGA | 0.142 ± 0.022
TAACAATA | 0.257 ± 0.033
CGGCTACC | -0.274 ± 0.058
ACATAAAA | 0.229 ± 0.019
ACCATGCA | 0.28 ± 0.096
ATGTCACA | 0.131 ± 0.002
CTATAAGA | 0.0354 ± 0.00038
ATCATACA | 0.28 ± 0.069
CCAGGAAC | -0.286 ± 0.11
CCCACCCG | 0.186 ± 0.028
CATTAACA | 0.22 ± 0.1
GATGTACC | 0.0595 ± 0.065
AGGGCGAT | -0.119 ± 0.015
CATAAATG | -0.0552 ± 0.089
ATGTAAAA | 0.221 ± 0.049
AGAAATAA | 0.259 ± 0.097
TAATCGTA | 0.162 ± 0.0019
GACGTGAA | -0.111 ± 0.032
CGCAAGTC | -0.182 ± 0.004
ATAAACTA | 0.276 ± 0.041

Sequence | PBM 8-mer E-score
CGAATTAA | 0.106 ± 0.11
CACGTGCG | 0.462 ± 0.035
CTGTGGGA | -0.0483 ± 0.025
AACGTTAG | 0.091 ± 0.026
ACGTGACA | 0.312 ± 0.043
CATTAATA | 0.188 ± 0.011
CCTCGCTC | -0.0787 ± 0.12
GTACAAGA | 0.119 ± 0.012
CTTTTATA | 0.184 ± 0.01
ACCTATAC | 0.0268 ± 0.14
AGACCCCA | 0.177 ± 0.046
GGCGCAAA | -0.148 ± 0.17
GTCAATGA | 0.0559 ± 0.0022
AAAACAAT | 0.265 ± 0.029
CACGCGTC | 0.208 ± 0.048
ATCGTAAA | 0.211 ± 0.026
ATTATGTC | 0.066 ± 0.23
TAGTACTA | 0.0405 ± 0.17
CAAGCATA | 0.064995 ± 4.9e-05
AAAAGACC | 0.0838 ± 0.031
AAGTCACA | 0.029 ± 0.056
AACGCGTG | 0.144 ± 0.01
ACGGCCGG | -0.2416 ± 0.0019
AAACCCCG | 0.193 ± 0.062

Sequence | PBM 8-mer E-score
GTTTCCTA | 0.307 ± 0.033
GTATGTGA | 0.0146 ± 0.021
GAAAACGA | 0.0327 ± 0.09
AGCATTAC | -0.0675 ± 0.077
GAGATTGC | -0.148 ± 0.0026
ACTGCCAG | -0.0897 ± 0.06
AACACGTC | 0.091 ± 0.002
ATTACAGC | -0.00666 ± 0.05
AACCATTA | 0.269 ± 0.0088
CATACATA | 0.163 ± 0.068
ACACGTGA | 0.432 ± 0.055
CCTAAGAC | 0.0353 ± 0.033
ATTATATC | 0.247 ± 0.031
CATCCGGA | -0.0933 ± 0.064
ACTAATAG | 0.191 ± 0.025
ACGTGTAA | 0.327 ± 0.048
TCTAAACA | 0.16 ± 0.033
AAAGTATT | 0.221 ± 0.0025
CCGTGACC | -0.272 ± 0.029
GATCCAAC | -0.0916 ± 0.056
CATGTTAC | 0.123 ± 0.025
AGCGTTTG | -0.169 ± 0.14
AACACCAA | 0.239 ± 0.018
TCGAGGAA | -0.0274 ± 0.069

Sequence | PBM 8-mer E-score
AAACGGGC | 0.0187 ± 0.03
ATCATGTA | 0.108 ± 0.027
GAACGCCA | -0.206 ± 0.021
CAAGGATA | 0.00143 ± 0.082
ATCATGAA | 0.111 ± 0.029
AAGATTCC | 0.00605 ± 0.027
ACAACCAC | 0.033 ± 0.02
GCGTGATA | 0.174 ± 0.032
GGCGGACA | -0.0909 ± 0.047
CCTTATTA | 0.28 ± 0.04
GTATTAAA | 0.178 ± 0.049
CTCATGTA | 0.0357 ± 0.054
TAGTTATA | 0.288 ± 0.068
TGCCTGAA | -0.00136 ± 0.071
AAAACATT | 0.127 ± 0.061
GTAATACA | 0.182 ± 0.082
ACACTCGG | -0.0657 ± 0.025
GGATGGGA | 0.00739 ± 0.13
ACGTGCAG | 0.252 ± 0.00027
GCGCCTCA | -0.0397 ± 0.1
CAATTCAA | 0.0283 ± 0.0014
CGCGTGAA | 0.00405 ± 0.02
